Among all 300,000 compounds or so, about 1,000 (0.33%) were called active. No stated cut-off is given here; in the data, active means inhibition above about 28%; inactive means the rest. Shown is part of a subset that was picked to be rich in actives.
tested on: EBNA-1 (Epstein-Barr virus nuclear antigen 1), Human herpesvirus 4; test: blockers of EBV EBNA-1 binding to DNA – biochemical, fluorescence polarization, primary screen (AID 1950); settings: EBNA-1 DNA binding, at 14.8 µM, hits give high values

inhibition, active:
CCOc1cccc(SCc2noc(C(=O)NC(C)C)c2C(=O)O)c1 29.7%, CCOC(=O)c1ccc(NC(=O)C2CC(=O)Nc3nc4ccccc4n32)cc1 (stereo not drawn) 30.4%, N#Cc1ccc(N2Cc3ccccc3/C2=N/C(=O)Nc2ccc(Cl)cc2)cc1 73.5%, Cc1ccc(O)c(-c2cc(C(=O)NCc3ccccc3)[nH]n2)c1 30.8%, COc1ccc(-c2ccc(Nc3ccc(S(=O)(=O)N4CCCC4)cc3)nn2)cc1OC 61.7%, COC(=O)C1=CN(Cc2ccc(OC)cc2)C=C(C(=O)OC)C1c1ccc(O)c(OC)c1 28.7%, Cc1cccc(N(CC(=O)Nc2ccc(-c3nc4ccc(C)cc4s3)cc2)S(C)(=O)=O)c1 46.6%, Cc1ccc(-c2nn(-c3ccccc3)cc2/C=C2\SC(=S)N(CCCCCC(=O)O)C2=O)o1 29.3%, Nc1ccc(S(=O)(=O)Nc2nccc(/C=C/c3ccc(Br)s3)n2)cc1 40.2%, COc1ccc(NC(=O)NCc2ccc3c(c2)OCO3)c(OC)c1 71.6%

inhibition, inactive:
CN(C)[C@@H]1C(=O)C(C(N)=O)=C(O)[C@@]2(O)C(=O)C3=C(O)c4c(O)ccc(Cl)c4[C@@H](O)[C@H]3C[C@@H]12 14.1%, CCN(CC)Cc1csc2ccc(Br)cc12 5.3%, CCCS(=O)(=O)Nc1ccc(-c2cn3c(n2)SCC3)cc1 -2.75%, O=[N+]([O-])c1cccc(S(=O)(=O)N2CCCCCC2)c1 1.71%, CCCCNC(=O)c1onc(CSc2cccc(OC)c2)c1C(=O)O 8.58%, CN1CCN(CC(=O)C23CC4CC(CC(C4)C2)C3)CC1 -0.65%, CC(=O)Nc1ccc(NC(=S)NC(=O)c2ccc([N+](=O)[O-])c(C)c2)cc1 -0.91%, CC1=NN(C(N)=S)C(=O)C1N=Nc1cc(Cl)ccc1Cl (stereo not drawn) -8.59%, O=C(N/C(=C/c1ccc(Cl)cc1)C(=O)N1CCCCC1)c1ccco1 7.31%, O=C(CCCn1c(SCC(=O)c2ccccc2)nc2ccccc2c1=O)NCC1CCCO1 (stereo not drawn) 1.63%, CCc1nonc1NC(=O)c1oc2ccc(Cl)cc2c1C 7.96%, Cc1nc2ccc(S(=O)(=O)N(C)CC(=O)NC(C)c3ccccc3)cc2s1 (stereo not drawn) -7.08%, COc1ccc(CCNC(=O)C2CCCN(S(=O)(=O)c3ccc(OC)cc3)C2)cc1 (stereo not drawn) 5.18%, CC(C)c1nnc(NC(=O)CCC(=O)N2CCN(c3cccc(Cl)c3)CC2)s1 -2.44%, CC(C)Nc1nc(N(c2ccccc2)c2ccccc2)nc(-n2ccnc2)n1 1.21%, CCOc1cc(C2C(C(=O)OC)=CN(C3CCCC3)C=C2C(=O)OC)cc(Br)c1O 11.7%, Cc1ccccc1CCN(CC(=O)NC1CCCCC1)C(=O)c1csnn1 3.08%, CCOc1ccc(C(C(=O)NCCOC)N(CCOC)C(=O)CCC(=O)Nc2ccccn2)cc1 (stereo not drawn) -5.61%, COc1ccccc1NC(=O)CSc1nc2sc3c(c2c(=O)n1-c1ccccc1)CCN(C)C3 -6.51%, Cc1ccccc1NC(=O)C(C)OC(=O)CCC(=O)N(CC(C)C)c1c(N)n(CC(C)C)c(=O)[nH]c1=O (stereo not drawn) -7.69%, O=C(NCc1ccccc1)[C@@H]1CSC2c3ccccc3C(=O)N21 (stereo partly drawn) -9.14%, CC(CCN1CCN=C1N(C)C)c1ccccc1 (stereo not drawn) -6.72%, Cc1ccc(-n2c(C)cc(/C=C(\C#N)C(=O)NCC3CCCO3)c2C)cc1 (stereo not drawn) 7.66%, CC(=O)c1cc(-c2ccccc2)[nH]c1N1CCCC1 -8.66%, CC(=O)NC(CC(=O)Nc1nc(-c2ccccc2)c(C(C)=O)s1)c1ccccc1 (stereo not drawn) 6.2%, C=CCOC(=O)C1=C[C@H](c2ccc(Br)cc2)C[C@H](OCCCCO)O1 8.07%, COc1cccc(N2CC(C(=O)Nc3c(C)cccc3C)CC2=O)c1 (stereo not drawn) -0.66%, CC(=O)N1CC(C)c2scc(C)[n+]2-c2ccccc21 (stereo not drawn) 0.91%, N#Cc1c(NC(=O)CCCl)sc2c1CCCCC2 -14.9%, COc1cccc(N(CC(=O)Nc2cccc(F)c2)S(C)(=O)=O)c1 -2.72%, Nc1nc(SCC(=O)Nc2ccc(Cl)cc2C(F)(F)F)n[nH]1 -6.65%, O=C(NCc1ccccc1)C1=C[C@@H](c2ccccc2)C[C@@H](OCCCCO)O1 -2.36%, COc1ccc(CN2C(=O)CC(Cc3ccc(C)cc3)C2=O)cc1OC (stereo not drawn) 9.56%, Cc1ccc(O)c(-c2cc(C(=O)Nc3c(C)n(C)n(-c4ccccc4)c3=O)[nH]n2)c1 8.89%, O=C(CC(=O)N/N=C\c1cccc(Cl)c1Cl)NCc1ccccc1 0.69%, COCCNC(=O)c1onc(CSc2cccc(C)c2)c1C(=O)O -0.97%, COc1ccc(C)cc1NC(=O)NCCCCc1ccccc1 2.71%, COc1cccc(N2CC(NS(=O)(=O)c3cccs3)CC2=O)c1 (stereo not drawn) -3.98%, CC1=NCCN1S(=O)(=O)c1cccc([N+](=O)[O-])c1 -6.19%, N=c1n(Cc2ccc(Cl)cc2)c2ccccc2n1CC(O)c1ccco1 (stereo not drawn) -2.62%, O=C(Cn1c(NCCO)nc2ccccc21)c1ccc(Cl)cc1Cl -13.3%, CCOc1ccc(N=C2NC(=O)S/C2=C\c2ccc(O)cc2)cc1 22%, Cc1cc2nc3n(c2cc1C)CC1CC(C(=O)NCCC(C)C)N(C)C31 (stereo not drawn) -5.15%, CSc1nnc(SCc2nc3sc(C(=O)O)c(C)c3c(=O)[nH]2)s1 4.86%, COc1ccc2c(c1)C(C)=CC(C)(C)N2C(=O)CNCc1ccc2c(c1)OCO2 3.99%, O=C(COC(=O)c1ncc(Cl)c(Cl)c1Cl)NCc1cccs1 4.36%, CCOc1cc(C2C(C(=O)c3ccco3)=C(O)C(=O)N2Cc2ccccc2)ccc1O (stereo not drawn) 1.15%, Cc1ccc2c(C)c(C(=O)N(C)Cc3ccncn3)oc2c1C 3.76%

Reference: PubChem BioAssay AID1950 (The Scripps Research Institute Molecular Screening Center, 2009)
